High-throughput results as filed in PubChem BioAssay.
Hits are enriched below; roughly 10% of the tested compounds scored in any of these assays.
HP1b binding inh – blocks HP1-beta chromodomain binding to methylated histone tails. AlphaScreen HP1-beta / biotin-H3K9me3 peptide binding. actives 0.56% (n = 390,000). P83916. Potency, µM (series often up to 114 µM), without a hit: top-dose activity change, negative = inhibition, most hits filed as inhibitors. AID 540317; further: nearly all actives have a fitted effect of over 70% in size
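AlphaScreen: HP1-beta (50 nM) preformed 30 min with biotin-H3(1-18)K9me3 peptide (50 nM) in PBS pH 7.4, 0.01% Tween-20. Compound added for 30 min at RT, then streptavidin donor/nickel chelate acceptor beads (10 ug/mL) for 30 min.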
BAZ2B block – BAZ2B (human) inhibition | Q9UIF8 | AlphaScreen BAZ2B-H3K14Ac peptide displacement | Potency, µM (doses to about 114 µM), without a hit: at the highest dose activity change, negative = inhibition, most hits filed as inhibitors | actives 4.4% (n = 360,000); further: on the % scale 0 is the no-effect control and ±100 the full control effect; nearly all actives have a fitted effect of over 60% in size
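AlphaScreen luminescence quantifies BAZ2B engagement of H3K14Ac peptide; the protein and biotinylated peptide are both at 50 nM final, buffer PBS pH 7.4 with 0.01% Tween-20, all steps at room temperature.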
JMJD2A Tudor – blocks the human JMJD2A Tudor domain. O75164. AlphaScreen JMJD2A-Tudor / H3K4me3 peptide binding. Potency, µM (top dose mostly 114 µM), inactives show top-dose activity change, negative = inhibition, hits mostly inhibitors. actives 4.4% (n = 390,000). AID 504339; further: on the % scale 0 is the no-effect control and ±100 the full control effect; nearly all actives have a fitted effect of over 50% in size
G9a inh – inhibitors of human histone lysine methyltransferase G9a; Q96KQ7; G9a H3K9 monomethylation, AlphaScreen, 2 h; Potency, µM (highest dose often 102 µM), inactives show at the top dose activity, negative = inhibition, actives largely listed as inhibitors; actives 8.8% (n = 350,000); further: on the % scale 0 is the no-effect control and ±100 the full control effect; nearly all actives have a fitted effect of over 75% in size
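AlphaScreen detection with an anti-monomethyl H3K9 antibody quantified product after a 2 h room-temperature reaction containing 500 nM biotinylated H3K9 peptide, 20 µM SAM and 20 nM enzyme, which had been preincubated 15 min with compound.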
GLS inhibitor – blocks human kidney-isoform glutaminase activity; O94925; GLS enzymatic activity, qHTS titration; Potency, µM (titrated, usually from 45.5 µM), without a hit: top-dose activity change, negative = inhibition, actives largely listed as inhibitors; actives 0.21% (n = 410,000); further: on the % scale 0 is the no-effect control and ±100 the full control effect
Target sequence (O94925 whole entry, looked up, canonical isoform): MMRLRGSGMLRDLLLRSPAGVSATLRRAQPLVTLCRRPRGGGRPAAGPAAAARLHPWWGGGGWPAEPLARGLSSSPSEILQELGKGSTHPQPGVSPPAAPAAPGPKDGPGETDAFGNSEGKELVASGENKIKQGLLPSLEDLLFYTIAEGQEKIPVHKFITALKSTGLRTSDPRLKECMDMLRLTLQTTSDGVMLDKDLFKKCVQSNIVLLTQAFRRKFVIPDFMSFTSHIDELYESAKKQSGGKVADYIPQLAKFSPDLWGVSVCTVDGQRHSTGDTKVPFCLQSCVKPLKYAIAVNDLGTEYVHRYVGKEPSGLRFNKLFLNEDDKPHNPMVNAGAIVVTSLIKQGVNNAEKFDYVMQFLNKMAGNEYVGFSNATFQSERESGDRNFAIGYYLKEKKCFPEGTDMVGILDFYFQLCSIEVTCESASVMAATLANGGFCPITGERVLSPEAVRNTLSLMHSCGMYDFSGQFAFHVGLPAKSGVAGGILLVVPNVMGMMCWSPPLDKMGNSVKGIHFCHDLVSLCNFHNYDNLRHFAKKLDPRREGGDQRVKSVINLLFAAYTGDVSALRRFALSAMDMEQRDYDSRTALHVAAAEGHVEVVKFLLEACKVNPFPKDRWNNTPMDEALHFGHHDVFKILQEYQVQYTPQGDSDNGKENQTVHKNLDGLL
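hKGA in 45 mM KH2PO4 pH 8.2, 0.02% Tween-20 with pin-transferred compounds; 1 mM L-glutamine (stock) plus glutamate oxidase/HRP/Amplex Red coupling added. Fluorescence read initially and after 30 min at RT.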
The depositor's hits bear a star; ? = inconclusive; nt = no result shown; ! = not confirmed by another sample; [ ] = remark or other dose. The call rests on the fitted dose curve; in most records, active means well fitted curve in the direction sought with a large enough effect; inconclusive means small, poorly fitted or top-dose-only effect, or another doubt; inactive means no such curve, though single readings can be large; an effect the other way counts as inactive or inconclusive. Potency means the concentration at half of the fitted maximal effect.

SMILES	HP1b binding inh	BAZ2B block	JMJD2A Tudor	G9a inh	GLS inhibitor
O=C(NCCc1ccccc1)c1sc2ncccc2c1-n1cccc1	-5%[57 µM]	-39%	-32%	-2%[59 µM]	-5%
Cc1ccc(N2C(=O)C(CN3CCCC3)C2c2ccccc2)cc1 (centres undefined)	-12%	-25%	-30%	-35%	-1%
Cc1cccc(C(=O)Nc2nnc(-c3ccncc3)o2)c1	31%	22µM*	?	-7%	-1%
O=C1CN(CC(=O)Nc2ccc(SC(F)F)cc2)CCN1	76%	-4%	-6%	-11%	-2%
Cc1ccc(NC(=O)/C=C\C(=O)O)c([N+](=O)[O-])c1	38%	10%	-2%	40µM*	-1%
COc1ccc(NC(=S)NNC(=O)c2cccs2)cc1	7%	-2%	-11%	40µM*	26%
O=[N+]([O-])c1ccc(S(=O)(=O)c2ccccc2)nc1	24%	13%	-19%	40µM*	3%
Cc1[nH]n(-c2ccccc2)c(=O)c1C(C[N+](=O)[O-])c1ccc(F)cc1 (centres undefined)	8%	?	-32%	45µM*	18%
Cc1ccc(Cl)cc1NS(=O)(=O)c1ccc2oc(=O)c3ncn(C)c3c2c1	31%	-21%	6%	-10%[59 µM]	-14%
Fc1ccc(CN2CCCCCCC2)c(F)c1	?	50µM*	3.2µM*	?	1%
O=C(NCCCn1ccnc1)/C(=C\c1ccco1)NC(=O)c1ccco1	36%	89µM*	-6%	?	10%
O=C(Nc1ccc(Cl)c(C(F)(F)F)c1)C(Cc1ccccc1)NS(=O)(=O)c1cccc2nsnc12 (centres undefined)	24%	nt	-13%	-1%[59 µM]	0%
CN(C)C(=O)CSc1ccc(S(=O)(=O)N2CCCC2)cn1	26%	-3%	-3%	56µM*	1%
Cc1cc(NC(=O)CN2CCC(C)CC2)nc2c1c(=O)oc1ccccc12	24%	1%	5%	5%[59 µM]	-6%
CCN(CC)c1ccc(NC(=O)C2=CC=CN3CCS(=O)(=O)N=C23)cc1	-23%	45µM*	?	?	42%
COc1ccc(OC)c(NC(=O)CC2C(=O)NCCN2C(=O)C(F)(F)F)c1 (centres undefined)	31%	-4%	-9%	-1%[59 µM]	-9%
CCOC(=O)C1=C(C)Nc2ccccc2S1	?	40µM*	?	nt	11%
CCOC(=O)[C@H]1[C@H]2COc3cc(OC)ccc3[C@@H]2N2C(=O)c3cc(OC)c(OC)cc3NC(=O)[C@@]12C	21%	-5%	-22%	-11%[2.33 µM]	-3%
CCCC1OC(c2ccco2)OCC1CC (centres undefined)	8%[57 µM]	nt	-11%	nt	-12%
CCN(CC)S(=O)(=O)c1ccc(OCC(=O)NC(=O)Cc2ccccc2)c([N+](=O)[O-])c1	-26%[57 µM]	-38%	?	13%[12.7 µM]	13%
COC(=O)c1ccc(OCCN2CCCCCC2)cc1	4%	?	-28%	35µM*	3%
CCOC(=O)N1CCC(N2Cc3cccc(C(=O)NCC4CCN(CC(C)C)C4)c3C2=O)CC1 (centres undefined)	11%	9%	-15%	50µM*	-1%
CSCC[C@H](NC(=O)Cc1c(C)c2c(cc(C)c3c(C)coc32)oc1=O)C(=O)O	67%	-20%	-20%	-11%	11%
CCCc1cc(C(=O)NNC(=S)NCC2CCCO2)cs1 (centres undefined)	39%	7%	5%	5%[59 µM]	?
N#Cc1c(/N=C/C=C/c2ccccc2)sc2c1CCCC2	18µM*	22µM*	45µM*	?	?
SMILES	HP1b binding inh	BAZ2B block	JMJD2A Tudor	G9a inh	GLS inhibitor
COc1ccccc1NC(=S)NCCc1ccccc1	12%	-6%	-6%[11.4 µM]	49%[12.7 µM]	18%
COc1cc(OC)c(CN2CCCN(C)CC2)cc1Br	?	79µM*	1.4µM*	nt	-8%
Clc1ccc(C2Nc3cccc4cccc(c34)N2)c(Cl)c1	?	nt	35µM*	nt	8%
COc1ccccc1NC(=O)C(C)OC(=O)C1CCC(C(C)(C)C)CC1 (centres undefined)	91%	45%	36%	65%	0%
COc1ccccc1NS(=O)(=O)c1cc(NC(=O)C2CC2)ccc1N1CCOCC1	nt	-35%	nt	8.9µM*	nt
COc1cc(N2C(=O)C=CC2=O)c(OC)cc1Cl	10µM*	-15%	10µM*	2.5µM*	5%
CCC(=O)Nc1cc(NC(=O)CSc2ncc(-c3ccc(F)cc3)n2Cc2ccco2)ccc1C	-12%	nt	?	?	7%
C#CCOCCOCCOCCNc1nc(N2CCN(C(=O)[C@H]([C@@H](C)CC)n3cc(CCCCN)nn3)CC2)nc(N2CCN(C(=O)[C@H](C)n3cc(CCCN=C(N)N)nn3)CC2)n1	19%	-19%	-22%	9%[2.33 µM]	-5%
Cc1ccc(C)c(C(C)NC(=O)c2ccc(Br)o2)c1 (centres undefined)	59%	10%	-8%	50µM*	-8%
CC(C)(C)C(=O)OCCn1c(=O)c2cc3c(=O)n(CCOC(=O)C(C)(C)C)c(=O)c3cc2c1=O	30%	-2%	-21%[57.1 µM]	2%	-2%
Cc1ccc(S(=O)(=O)Nc2ccc(O)c(S(=O)(=O)c3ccc(C)cc3)c2)cc1	11%	-17%	-11%	nt	-14%
CC(NC(=O)NCCCn1ccnc1)(C(F)(F)F)C(F)(F)F	27%	-9%	-8%	-13%[59 µM]	5%
COc1ccc(-c2c/c(=N\c3nc(-c4ccccc4)c(C)s3)c3ccccc3o2)cc1O	?	50µM*	?	?	10%
S=c1[nH]nc(-c2cccc(Cl)c2)n1/N=C/c1ccc(-c2ccccc2Br)o1	11%	-13%	-29%	?	-13%
COc1ccc(-c2cc(=O)n(-c3nc4ccccc4[nH]3)[nH]2)cc1	15%	28µM*	?	79µM*	31%
NC(=O)C1CCN(C(=S)c2ccc(-c3ccc(Br)cc3)o2)CC1	-6%	-15%	-11%	35µM*	-12%
COc1ccc(/C=N/NC(=O)c2[nH]c3ccc(Br)cc3c2-c2ccccc2)c(C(=O)O)c1OC	16%[57 µM]	50µM*	?	?	28%
O=C(NCc1cc(Cl)cc(Cl)c1)c1csc([C@@H]2C[C@H](O)[C@@H](CO)O2)n1	nt	nt	nt	nt	4%
CC(C)(C)C(=O)Nc1nnc2n1CCS2	15%[57 µM]	-1%	-10%	-50%[59 µM]	-6%
Cc1cc(Nc2ccc3ccccc3c2)n2ncnc2n1	-9%	-33%	-30%	16µM*	5%
Cc1nn(C)c(-c2n[nH]c(=S)n2-c2ccccc2)c1Cl	19%	3%	35µM*	3.2µM*	5%
O=C(COc1ccccc1Cl)NC(=S)Nc1ccccc1N1CCCC1	5%	20µM*	?	40µM*	35%
COC(=O)c1c(NC(=O)/C=C/C(=O)O)sc(Cc2ccccc2)c1C	10%	-27%	-23%	5%[59 µM]	20%
Nc1nn2c(-c3ccccc3)cc(=O)[nH]c2c1N=Nc1ccc(Br)cc1	?	-37%	28µM*	18%[59 µM]	6%
CC1CCC2C(=O)N(c3ccc(C(=O)Oc4cccc5cccnc45)cc3)C(=O)C2C1 (centres undefined)	5%	50µM*	56µM*	?	-20%
CCCOc1ccc(N2CC(C(=O)NCCc3ccc(OC)c(OC)c3)CC2=O)cc1 (centres undefined)	58%	3%	-4%[57.1 µM]	nt	3%
O=C(c1cccnc1)N1CCN(Cc2cccc(F)c2)CC1	45µM*	32µM*	1.6µM*	3.2µM*	11%
C(=N\N1CCN(c2ccccn2)CC1)/c1cccc2ccccc12	?	35µM*	40µM*	40µM*	-10%
CCc1ccc(/C=N/n2c(C3CCCCC3)n[nH]c2=S)cc1	-14%	-38%	?	32µM*	-16%
